High-throughput results: PubChem, The Scripps Research Institute Molecular Screening Center
ASK1 inh: ASK1 kinase inhibitors, primary screen, biochemical, AlphaScreen | actives 0.99% (n = 22,000) | inhibition, % at 7.44 µM | AlphaScreen MKK6 phosphorylation by ASK1, luminescence | Mitogen-activated protein kinase kinase kinase 5 (Homo sapiens), Q99683; in the data active = inhibition above about 35%;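 note: 0% = median of compound wells and 100% = no enzyme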
ULK1 inh: ULK1 kinase inhibitors, primary screen, biochemical, AlphaScreen | AID 1259251, 2017 | AlphaScreen Atg13 phosphorylation by ULK1, luminescence | actives 1.9% (n = 30,000) | Serine/threonine-protein kinase ULK1 (Homo sapiens), O75385 | inhibition, % at 5.96 µM; in the data active = inhibition above about 43%;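 note: 0% = median of compound wells and 100% = no enzyme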
Starred values were filed as active, the others as inactive; . = no result given. The list is not random: actives were taken first. Their share in the collection is about 2.5%.

SMILES	ASK1 inh	ULK1 inh
CC(C)n1cnc2c(Nc3ccc4c(c3)OCO4)nc(NCc3ccc4c(c3)OCO4)nc21	40*	-11
OCC1CCCN1c1nc2ncnc(NCc3ccccc3)c2[nH]1 (stereo not drawn)	-16	-10
C[C@@H]1CN(C(=O)Nc2cccc(Nc3nccc(-c4ccc(N5CCC(O)CC5)c(C#N)c4)n3)c2)C[C@H](C)O1	-16	76*
O=C(NCCOc1ccccc1)c1ccnc(N2CCC(N3CCOCC3)CC2)c1	-6	2
O=C(NCCc1ccc(O)cc1)c1csc(N2CCC(N3CCOCC3)CC2)n1	8	-7
Cn1nccc1Nc1cc(N)ncn1	-5	6
COc1ccccc1C(=O)Nc1nc(-c2cc3cccc(OC)c3o2)cs1	.	7
CC(C)n1cnc2c(NCc3ccccc3)nc(Nc3ccc(N4CCOCC4)cc3)nc21	35	-5
Cc1cnc(Nc2ccc(N3CCOCC3)cc2)nc1Nc1ccccc1	15	30
O=C1CCCN1CCCNc1nc(Nc2ccncc2)nc2nc[nH]c12	-11	55*
Cc1ncn(-c2ccc(Nc3ncc4cccc(-c5nccs5)c4n3)cc2)n1	11	50*
CO/N=C(\C(=O)O)c1csc(NC=O)n1	.	0
O=C(NCc1cccc(C(F)(F)F)c1)c1csc(Nc2ccc(-n3ccnc3)cc2)n1	10	-16
COc1cc2c(cnn2-c2cccc(C(=O)NCCN3CCOCC3)c2)cc1Nc1ccccc1	-3	-18
CC(C)n1cnc2c(NCc3ccccc3)nc(NCc3cccnc3)nc21	-7	2
c1ccc(Nc2ccnc(Nc3ccncn3)n2)cc1	16	45*
CC(C)n1cnc2c(NC3CC3)nc(-c3ccc(C(N)=O)cc3)nc21	1	32
Cc1cc2c(NC3CCCN(C(=O)C(O)c4ccc(Cl)cc4)C3)cccc2nn1 (stereo not drawn)	-18	52*
CN1CCN(c2ccc(-c3cncc(C(=O)NC4CCN(Cc5ccccc5)CC4)c3)cc2)CC1	3	-2
CC(=O)c1cccc(-c2nc(Nc3ccccc3)c3ncn(C(C)C)c3n2)c1	-16	46*
CNC(=O)c1ccccc1Nc1cc(Nc2ccc3[nH]nc(C4=CCNCC4)c3c2)ncc1C(F)(F)F	-8	-20
CC(C)n1cnc2c(Nc3ccccc3)nc(Nc3cccnc3)nc21	-9	52*
CC(=O)Nc1ccc(Nc2nc(-c3ccc(N4CCOCC4)nc3)nc3c2ncn3CCN2CCCC2=O)cc1	9	0
O=C(NCCCN1CCCC1=O)c1ccc2nc(Nc3ncccn3)sc2c1	-5	17
COc1cc(N2CCOCC2)ccc1Nc1cc(Nc2ccccc2C(N)=O)c(C(F)F)cn1	-31	83*
SMILES	ASK1 inh	ULK1 inh
CCOC(=O)c1ccccc1O	.	54*
Cn1cc(-c2nc(Nc3ccc(N4CCOCC4)cc3)ncc2F)cn1	-22	20
NC(CO)C(=O)NNCc1ccc(O)c(O)c1O (stereo not drawn)	.	65*
COc1cc(Nc2cc(Nc3cccc(N(C)C)c3)ncn2)cc(OC)c1OC	22	11
CCN(CC)c1nc(Nc2ccc3c(c2)OCO3)nc(N2CCCC2CO)n1 (stereo not drawn)	17	-8
CCc1nnc(N/N=C/c2ccccc2Cl)n1N	.	48*
CN1CCN(c2ccc(-c3cc(C(=O)NCCc4ccc(O)cc4)ccn3)cc2)CC1	-6	6
O=c1c(O)c(-c2ccc(O)c(O)c2)oc2cc(O)cc(O)c12	.	46*
CNS(=O)(=O)c1ccccc1Nc1nc(Nc2ccc(N3CCOCC3)cc2OC)ncc1Br	-46	91*
CC(C)n1cnc2c(Nc3ccc4c(c3)OCO4)nc(Nc3ccc(-n4ccnc4)cc3)nc21	26	55*
Cn1cc(-c2nc(Nc3ccc(-n4cnc(N5CCOCC5)n4)cc3)ncc2Br)cn1	-57	61*
O=C(Cc1cn(-c2ccc(N3CCN(c4ccccn4)CC3)nn2)c2ccccc12)NCc1nc2ccccc2[nH]1	-12	17
CCNc1nc(Nc2cc(OC)c(OC)c(OC)c2)c2[nH]cnc2n1	8	13
O=C(Nc1ccc(N2CCOCC2)cc1)c1ccnc(NCCN2CCOCC2)c1	-18	47*
CN(C)c1cccc(Nc2nc(Nc3ccccc3)c3[nH]cnc3n2)c1	30	15
c1ccc(Nc2ccnc(N3CCN(Cc4ccc5c(c4)OCO5)CC3)n2)cc1	9	-17
Cn1c(Nc2ccc(N3CCC(C(=O)NC4CCN(Cc5ccccc5)CC4)CC3)nn2)nc2ccccc21	-36	15
COc1cc(N2CCOCC2)ccc1Nc1cc(NCc2ccccc2)c(C(F)(F)F)cn1	1	18
COc1nc(Nc2ccc(NC(C)=O)cc2)nc(-c2cccc(N)c2)n1	7	4
COc1ccc(-c2ncc(C)c(Nc3ccc(N4CCOCC4)cc3)n2)cn1	0	2
Fc1cc(-c2ccnc(Nc3ccc(-n4cnc(N5CCOCC5)n4)cc3)n2)cc(N2CCOCC2)c1	24	5
CNC(=O)c1ccccc1Nc1cc(NC(=O)C(C)(C)c2ccccc2)ncc1C(F)(F)F	1	-17
c1ccc(OCCNc2nc(Nc3ccncc3)nc3c2ncn3C2CCCCC2)cc1	-2	5
